Compound activity (PubChem)
Compounds with a hit are over-represented: about 7.3% of the library has one in this group of screens.
KinaseGlo FLuc: Counterscreen for Luciferase (Kinase-Glo TM) Inhibition | Kinase-Glo luciferase, ATP luminescence, 8 min | Potency, µM (series often up to 38.3 µM), most hits filed as inhibitors | 0.28% of 200,000 active | AID 1379, 2008; also: nearly all actives have a fitted effect of over 60% in size
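Kinase-Glo luciferase light output from ATP and luciferin was measured with 10 uM ATP, within the enzyme's linear range. Buffer: 50 mM imidazole pH 7.2, 50 mM KCl, 7 mM MgCl2, 0.01% Tween 20, 0.05% BSA; luminescence read after 8 min at ambient temperature.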
SMN2 splice enh: qHTS Assay for Enhancers of SMN2 Splice Variant Expression; Potency, µM (doses to about 46.1 µM), hits mostly activators; 2.8% of 210,000 active; AID 1458, 2008; HEK293 SMN2-luciferase splicing reporter, luminescence, 30-36 h; also: nearly all actives have a fitted effect of over 55% in size
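HEK293 cells carry an SMN2 […]–luciferase reporter in which exon 7 inclusion puts luciferase in frame. Cells were plated 10-12 h before compound addition, then incubated 30-36 h at 37C. ONE-Glo luminescence was read; sodium butyrate at 4.5 mM final served as control.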
Rab9 promoter act: qHTS Assay for Rab9 Promoter Activators; Huh7 Rab9 promoter-luciferase reporter, luminescence, 24 h; 2.8% of 320,000 active; Potency, µM (series often up to 9.22 µM), actives largely listed as activators; also: nearly all actives have a fitted effect of over 60% in size
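Rab9 promoter-driven luciferase in stably transfected Huh7 cells; 1500 cells/well rested 2 h, exposed to compound in DMSO for 24 h at 37 °C, 5% CO2. Luminescence read 10 min after adding luciferase reagent at ambient temperature.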
FLuc modulator: qHTS profiling assay for firefly luciferase inhibitor/activator using purifed enzyme and Km concentrations of substrates (counterscreen for miR-21 project); Luciferin 4-monooxygenase (Photinus pyralis), P08659; purified FLuc, Km substrates, luminescence inhibition; Potency, µM (series often up to 57.5 µM), most hits filed as inhibitors; 6.9% of 360,000 active; AID 588342, 2011; also: nearly all actives have a fitted effect of over 55% in size
Target sequence (P08659 whole entry, looked up): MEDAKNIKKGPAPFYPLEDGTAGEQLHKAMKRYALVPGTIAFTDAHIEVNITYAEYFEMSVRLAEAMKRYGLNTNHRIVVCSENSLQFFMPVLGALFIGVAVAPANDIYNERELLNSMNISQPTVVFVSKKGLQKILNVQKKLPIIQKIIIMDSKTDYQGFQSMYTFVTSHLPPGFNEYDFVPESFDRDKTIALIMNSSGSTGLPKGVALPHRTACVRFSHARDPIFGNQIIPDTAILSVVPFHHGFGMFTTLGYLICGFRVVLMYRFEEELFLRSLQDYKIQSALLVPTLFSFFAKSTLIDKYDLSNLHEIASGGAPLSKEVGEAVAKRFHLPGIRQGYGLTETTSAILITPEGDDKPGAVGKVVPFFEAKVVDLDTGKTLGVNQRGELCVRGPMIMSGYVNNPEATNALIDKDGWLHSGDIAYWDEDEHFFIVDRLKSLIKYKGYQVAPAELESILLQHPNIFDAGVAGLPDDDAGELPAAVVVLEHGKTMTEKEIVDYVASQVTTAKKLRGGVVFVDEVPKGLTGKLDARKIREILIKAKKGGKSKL
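Purified P. pyralis luciferase (10nM final) with 10uM D-luciferin and 10uM ATP (Km levels) in 50mM Tris acetate pH 7.5, 10mM Mg acetate, 0.01% Tween-20, 0.05% BSA; qHTS 6-point titration, ~60 µM downward; luminescence read.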
NPC1 prom act: qHTS Assay for NPC1 Promoter Activators; Potency, µM (top dose mostly 9.22 µM), most hits filed as activators; Huh7 NPC1 promoter luciferase reporter, 24 h; AID 485313, 2010; 2.4% of 320,000 active; also: nearly all actives have a fitted effect of over 60% in size
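Stable NPC1-promoter luciferase Huh7 line; cpd (DMSO) 24 h, 37 °C, 5% CO2; Amplite luciferase reagent 10 min RT; luminescence readout. qHTS format.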
A number is an active result; n = inactive; u = inconclusive; x = not tested or not shown; [ ] = another dose, or the depositor's remark. Calls follow the shape of the dose curve; as a rule, active = well fitted curve in the direction sought with a large enough effect; inconclusive = small, poorly fitted or top-dose-only effect, or another doubt; inactive = no such curve, though single readings can be large; an effect the other way counts as inactive or inconclusive.

SMILES	KinaseGlo FLuc	SMN2 splice enh	Rab9 promoter act	FLuc modulator	NPC1 prom act
O=C(CSc1nncs1)NC(=O)Nc1ccc2c(c1)OCCO2	x	x	3.5µM	15µM	u
COc1cccc(NC(=O)c2ccc(-c3ccccc3[N+](=O)[O-])o2)c1	n	n	n	u	n
CCOc1ccc(CCNC(=O)c2ccc3c(c2)N(Cc2ccccc2)C(=O)c2ccccc2S3=O)cc1OCC (centres undefined)	x	n	x	n	x
COc1ccc(-c2nc3ccccc3s2)cc1NC(C)=O	n	11µM	2.2µM	6.7µM	2.5µM
CC1CCCN(c2csc3ccccc3c2=O)C1 (centres undefined)	x	x	x	8.5µM	x
CC(C)c1ccc(N=C2N=C(N)c3ccccc32)cc1	x	x	u	0.48µM	n
CCCNC(=O)c1ccc2c(c1)nc1n2CCCCC1	x	x	x	17µM	x
C/C=C\C=C/C(=O)Nc1cccc(C2=NOC3(C2)C[C@@H](C(N)=O)N(C(=O)COc2ccc(Cl)cc2)C3)c1 (some centres undefined)	x	x	n	15µM	n
Cc1ccc2ccc3cc(C(=O)N4CCN(c5ccccc5)CC4)nc3c2[nH]1	x	x	x	n	x
CCOC(=O)c1cc2c(=O)n3ccccc3nc2n(C)c1=NC(=O)c1c(-c2ccccc2Cl)noc1C	x	n	x	n	x
COc1ccc(-c2cn3c(n2)sc2cc(C(=O)NCC(C)c4ccccc4)ccc23)cc1 (centres undefined)	x	x	x	n	x
CCOC(=O)c1cccc(N/C=C/C(=O)c2ccc(OC)c(OC)c2)c1	n	n	1.58µM	10.7µM	0.631µM
O=C(COc1cccc2ccccc12)Nc1nc2ccccc2[nH]1	n	n	n	u	n
COC(=O)c1ccc(N/N=C/c2cc([N+](=O)[O-])cc(OC)c2O)cc1	n	x	n	u	n
CCNC(=O)c1ccc(NC(=O)CC2SC(N3CCCCC3)=NC2=O)cc1 (centres undefined)	x	x	n	n	n
Cc1ccc2nc(-c3ccc(NC(=S)NC(=O)CC(C)C)cc3)sc2c1	n	n	1.1µM	24µM	0.56µM
COc1ccc(C(=O)/C=C/Nc2ccc([N+](=O)[O-])cc2)cc1	n	u	u	n	u
CCCCC(=O)Nc1ccc2c(c1)oc1ccccc12	n	14µM	3.5µM	8.5µM	u
CC(=O)N1CCC(=NNC(=O)c2cc3ccccc3cc2O)CC1	x	x	n	u	n
O=S(=O)(O)n1ccnc1 (tested in a mixture with another compound)	n[7.66 µM]	n[9.22 µM]	x	x	x
COCc1ccc(C(=O)N(C)CC2CCCN(CCc3ccc(OC)cc3)C2)o1 (centres undefined)	x	x	u	17µM	u
Cc1ccc(NC(=O)c2cccc(NC(=O)/C=C/c3ccco3)c2)cc1C	n	17.8µM	3.16µM	1.9µM	u
Cc1ccc(CCNC(=O)c2ccc(CS(=O)(=O)c3ccc(Br)cc3)o2)cc1	x	n	x	n	x
O=C(O)c1ccc(N/N=C/c2cn(Cc3ccccc3F)c3ccccc23)cc1	x	x	u	21.3µM	n
Cc1cccc(NC(=O)CSc2nnc(-c3cc(C)n(-c4ccccc4)c3C)o2)c1C	n	n	n	16.9µM	n
SMILES	KinaseGlo FLuc	SMN2 splice enh	Rab9 promoter act	FLuc modulator	NPC1 prom act
COc1ccc(-c2nn(-c3ccccc3)cc2/C=N/NC(=O)c2ccc3c(c2)OCO3)cc1	n	n	n	u	n
CCOc1cccc(-c2cc(C(=O)N3N=C(C)CC3(O)C(F)F)c3ccccc3n2)c1 (centres undefined)	n	n	n	24µM	n
Cc1ccc(CNC(=O)c2cnn(-c3cccc(C)c3)c2C2CCN(C(=O)OC(C)(C)C)CC2)cc1	x	x	x	n	x
Cc1ccc(C(=O)N/C(=C\c2ccc(-c3cc(Cl)ccc3Cl)o2)C(=O)NCc2cccnc2)cc1	n	n	u	19µM	u
O=C(NNc1nc(-c2ccccc2)cs1)c1ccccc1	n	n	n	u	n
CCc1ccc(-c2nc(SCC(=O)NC3CC3)n[nH]2)cc1	x	x	n	13µM	n
O=C(N/N=C/C(Br)=C/c1ccccc1)C(O)c1ccccc1 (centres undefined)	x	x	n	15µM	n
CCN(CC)C(=O)c1sc2c(c1C)c(=O)n(-c1ccc(C)c(C)c1)c(=O)n2CC(=O)Nc1ccc(OC)cc1OC	x	x	x	n	x
CCOC(=O)c1c(-c2ccc(C)s2)csc1NC(=O)c1ccco1	n	n	n	n	n
CCn1nc(NC(=O)c2ccccn2)c2cc3cc(C)ccc3nc21	n	n	n	9.53µM	n
Cc1oc(C(C)(C)C)cc1C(=O)Nc1ccc2c(c1)OCCO2	n	n	x	12µM	x
CCOc1ccc(C(=O)Nc2ccc3c(c2)OCCO3)cc1	x	x	0.4µM	2.1µM	0.5µM
O=C(CCS(=O)(=O)c1cccc2nonc12)Nc1c(F)cccc1F	x	n	x	n	x
Cc1ccc(-n2[nH]c(C)c(/C=N/Nc3ccc([N+](=O)[O-])cc3[N+](=O)[O-])c2=O)cc1	u	n	n	19µM	n
Cc1nc2ccc(S(=O)(=O)N(C)CC(=O)Nc3ccc(C(C)C)cc3)cc2s1	x	n	x	n	x
COc1cc(-c2c(C(C)=O)c(C)nc3c2C(=O)c2ccccc2-3)cc(OC)c1OC	x	x	n	n	n
CC(C)C[C@@H](CC(=O)N[C@H](CC(=O)N[C@@H]1CCNC[C@H]1C(=O)N[C@H](CC(=O)N[C@@H](CCC(=O)O)CC(=O)O)Cc1ccccc1)C(C)C)NC(=O)[C@@H]1CNCC[C@H]1N	n	n	x	x	x
Cc1ccc(/C(N)=N/OC(=O)CCC2CCCCC2)cc1	n	n	n	19µM	n
Cc1cccc(Cn2c(SCc3ccc(C(=O)NCCc4ccccc4)cc3)nc3cccnc32)c1	x	x	x	n	x
COc1ccc(CCN(C)C(=O)c2cc(-c3ccccc3)nc3ccccc23)cc1OC	x	x	n	15µM	n
Cc1ccc(CNC(=O)CCCCn2c(=O)c3ccccc3n(Cc3c(C)cc(C)cc3C)c2=O)cc1	x	n	x	n	x
CCc1ccccc1NC(=O)C1(S(=O)(=O)c2ccc(Cl)cc2)CC1	x	n	x	n	x
O=C(Nc1cc(-c2nc3ccccc3o2)ccc1Cl)c1ccc(N2CCCCC2)c([N+](=O)[O-])c1	x	n	x	u	x
CCOc1ccc(OCc2cccc(C(=O)N3CCCCCC3)c2)cc1	n	1.8µM	0.28µM	0.54µM	0.32µM
CN1CCN(Cc2ccc(OCc3ccccc3)cc2)CC1	n	n	u	13µM	u
SMILES	KinaseGlo FLuc	SMN2 splice enh	Rab9 promoter act	FLuc modulator	NPC1 prom act
Cc1ccc(NS(=O)(=O)c2cccc(C(=O)N/N=C/c3ccc4c(c3)OCCO4)c2)c(C)c1	n	n	n	10.7µM	n
CS(=O)(=O)c1ccc(-c2csc(N3CCC(C(N)=O)CC3)n2)cc1	x	x	x	n	x
O=C(COc1ccccc1F)N/N=C1\CCCc2ccccc21	x	x	u	15.1µM	u
CCCCCC(=O)Nc1ccc2ccccc2c1	n	u	u	13µM	u
Cc1ccc(Cn2nc(-c3ccccc3)nc2-c2ccccc2)cc1	n	u	3.5µM	15µM	u
O=[N+]([O-])c1ccc2ncccc2c1CCc1c([N+](=O)[O-])ccc2ncccc12	n[7.66 µM]	n[9.22 µM]	x	x	x
Cn1cc(C(=O)Nc2ccc3c(c2)CCC3)cn1	n	x	n	21.3µM	n
Oc1ccccc1/C=N/c1c(-c2ccco2)nc2ccccn12	u	n	u	27µM	u
CCc1ccc(NC(=O)Cn2c(=O)n(CCCC(=O)NCCc3ccc(OC)c(OC)c3)c(=O)c3ccccc32)cc1	x	n	x	n	x
CC(=O)c1cccc(NC(=O)COC(=O)c2ccccc2C)c1	x	x	n	21µM	u
NC(=O)COC(=O)/C=C/c1ccccc1[N+](=O)[O-]	n	n	n	n	n
CCCc1cc(=O)[nH]c(SCc2cc(C(=O)OC)c(C)o2)n1	n	n	n	n	n
CC(=O)c1cccc(OCc2cc(C(=O)N3C[C@@H](C)O[C@@H](C)C3)no2)c1	x	x	u	15µM	u
